The structures appear in SMILES notation. Active and inactive are the calls of the source.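 Rule for the calls: active = luciferase inhibitors whose fitted dose curve gives a half-maximal potency within ten times the top tested dose; inconclusive = flat curve with 30 to 70% inhibition, or a poor fit; inactive = the rest.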

A short description of the test: ADP-Glo luciferase interference without Dyrk1A, dose response, artefact control for Dyrk1A inhibitor project, biochemical, luminescence, cherry-pick, set 04 (AID 588432). (In ADP-Glo the light output rises with the ADP produced.)

Turning to `Cc1nc(CNc2ncnc3ccc(-c4ccc5c(c4)OCO5)cc23)cs1`, the compound was called inactive.

In the case of `Cc1ccc(CNc2ncnc3ccc(-c4ccc5c(c4)OCO5)cc23)o1`, the compound was called inactive.

On to `CN(Cc1ccco1)c1ncnc2ccc(-c3ccc4c(c3)OCO4)cc12`, for which the compound was called inactive.

`Clc1ccc(CNc2cc(-c3ccc4c(c3)OCO4)ncn2)cc1`: the compound was called inactive.

As for `c1cc(-c2ccc3c(c2)OCO3)nc(Nc2ccc3c(c2)OCO3)n1`, the call was inactive.

`CN(C)c1ccc(-c2nccc(NCc3cccs3)n2)cc1`: the compound was called inactive.

With `Brc1cc(Br)cc(CNc2nccc(-c3ccc4c(c3)OCO4)n2)c1`, the outcome was inactive.

Regarding `COc1ccc(-c2ccnc(NCc3ccc(Cl)c(Cl)c3)n2)cc1OC`, the compound was called inactive.

On to `CCCNc1ncnc2ccc(-c3ccc4c(c3)OCO4)cc12`, for which the result was inactive.

On to `Brc1ccc(CNc2nccc(-c3ccc4c(c3)OCO4)n2)cc1Br`, for which the call was inactive.

For the compound `Cc1c(-c2ccnc(NCc3cccnc3)n2)sc(=O)n1C`, the compound was classed as inactive.

On to `Clc1ccc(CNc2cc(-c3ccc4c(c3)OCO4)ncn2)cc1Cl`, for which the compound was called inactive.

For `Cc1ccsc1CN(C)c1ncnc2ccc(-c3ccc(CO)o3)cc12`, the call was inactive.

Regarding `O=[N+]([O-])c1cc(Nc2nccc(-c3ccc4c(c3)OCO4)n2)cc(C(F)(F)F)c1`, the compound was classed as inactive.

For the compound `Cc1ccc(CNc2ncnc3ccc(-c4ccoc4C)cc23)o1`, the compound was called inactive.

Take `CCOC(=O)c1ccc(-c2ccc3ncnc(NCc4ccc(C)o4)c3c2)o1`: the result was inactive.

For `Cc1cccc(CNc2ncnc3ccc(-c4cccc(Cl)c4)cc23)c1`, the compound was classed as inactive.

Turning to `Cc1ccsc1CNc1ncnc2ccc(-c3ccc4c(c3)OCO4)cc12`, the result was inactive.

For `CS(=O)(=O)CCNCc1ccc(-c2ccc3ncnc(Nc4ccc(OCc5cccc(F)c5)c(Cl)c4)c3c2)o1`, the result was inactive.

Turning to `Cc1ccsc1CN(C)c1ncnc2ccc(-c3ccoc3)cc12`, the compound was called inactive.

Take `CN(Cc1cccs1)c1ncnc2ccc(-c3ccc4c(c3)OCO4)cc12`: the compound was classed as inactive.

With `c1cncc(CNc2nccc(-c3ccc4cn[nH]c4c3)n2)c1`, the compound was called inactive.

In the case of `Cc1occc1CNc1ncnc2ccc(-c3ccc4c(c3)OCO4)cc12`, the result was inactive.

`c1csc(CCNc2ncnc3ccc(-c4ccc5c(c4)OCO5)cc23)c1`: the compound was called inactive.

On to `Clc1cc(Cl)cc(CNc2nccc(-c3ccc4c(c3)OCO4)n2)c1`, for which the call was inactive.

As to `Cc1csc(CN(C)c2ncnc3ccc(-c4ccc5c(c4)OCO5)cc23)n1`, the compound was called inactive.

For `Fc1c(-c2ccc3ncnc(NCc4cccs4)c3c2)ccc2c1OCO2`, the compound was called inactive.

With `CCN(Cc1cccs1)c1ncnc2ccc(-c3ccc4c(c3)OCO4)cc12`, the call was inactive.

Turning to `c1nc(NCC2CCCC2)c2cc(-c3ccc4c(c3)OCO4)ccc2n1`, the call was inactive.

For `Cc1nc(CNc2ncnc3ccc(-c4ccoc4)cc23)cs1`, the outcome was inactive.

On to `COc1ccc(-c2nccc(NCc3ccc(C)cc3)n2)cc1`, for which the compound was called inactive.

For `Cc1csc(CNc2ncnc3ccc(-c4ccc5c(ccn5C)c4)cc23)c1`, the result was inactive.

On to `c1coc(CCNc2ncnc3ccc(-c4ccc5c(c4)OCO5)cc23)c1`, for which the call was inactive.

Consider `Clc1ccc(CNc2ncncc2-c2ccc3c(c2)OCO3)cc1`, for which the outcome was inactive.

These data come from PubChem BioAssay AID588432 (Broad Institute, 2011).
